Measurements taken from PubChem BioAssay (NCATS).
Several values for one entry are separate records, joined by “and”; a condition that tells them apart may be missing. Equal values may be shown once. Records with an inconclusive call do not appear. Where a call stands in place of a potency, no number is given. Values without a mark were called inactive. Activity calls are given as the source filed them. Calls come from the whole dose curve; as a rule, active = well fitted cell-killing curve with a large enough effect; inconclusive = small, poorly fitted or top-dose-only effect, or effect the other way; inactive = no such curve, though single readings can be large or run the other way.

What was measured:
[1] = Viability qHTS for spleen associated tyrosine kinase inhibitor (SYKi) naive MV4-11 cells (AID 1963823); note: nearly all actives have a fitted effect of over 40% in size
Procedure, shortened: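 Viability of MV4-11 AML cells lacking prior SYK inhibitor exposure is scored by CellTiter-Glo luminescence following 72 hr compound incubation at 37 C, 5% CO2, seeded at 500 cells per well.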

[2] = Viability qHTS for spleen associated tyrosine kinase inhibitor (SYKi) drug resistant MV4-11 cells (AID 1963824); note: nearly all actives have a fitted effect of over 35% in size
Procedure, shortened: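 SYK inhibitor-resistant MV4-11 AML cells, 500 per well, added to predispensed compounds and incubated 72 hr at 37 C, 5% CO2. Viability measured by CellTiter-Glo luminescence after 10 min at room temperature.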
Potency is the fitted concentration of half-maximal effect.

SMILES | viability (% of control) [1] | viability, % of control [2] | Potency [1] | Potency [2]
CC1(C)CC[C@]2(C(=O)OC3OC(CO)C(O)C(O)C3O)CC[C@]3(C)C(=CCC4[C@@]5(C)C[C@@H](O)[C@H](OC6OC(C(=O)O)C(O)C(O)C6O)C(C)(C)C5CC[C@]43C)[C@@H]2C1 (stereo partly specified) | 76.2% [at 9.25 µM] | 95.5% [at 9.25 µM] | – | –
CC(=O)N[C@H]1[C@H](O[C@H]2CC[C@@]3(C)C(CC[C@]4(C)C3CC=C3C5CC(C)(C)CC[C@]5(C(=O)O)[C@H](O)C[C@]34C)C2(C)C)O[C@H](CO[C@@H]2OC[C@H](O)[C@H](O)[C@H]2O[C@@H]2OC[C@@H](O)[C@H](O)[C@H]2O)[C@@H](O)[C@@H]1O (stereo partly specified) | 83.2% [at 9.25 µM] | 113% [at 9.25 µM] | – | –
COC(=O)CC1(O)C(=O)Nc2ccccc21 (stereo unspecified) | – | – | inactive | inactive
C/C(=C\CCC(C)CCO)C(=O)OC[C@H]1O[C@@H](O[C@@H]2OC=C(C(=O)O)[C@H]3CC[C@](C)(O)[C@@H]23)C(O)[C@@H](O)C1O (stereo partly specified) | – | – | inactive | inactive
CNS(=O)(=O)c1ccccc1Nc1nc(Nc2ccc(N3CCN(C)CC3)cc2OC)ncc1Cl | – | – | 20.6 nM (active) | 36.6 nM (active)
CC(=O)NCCCCn1c2c(c3ccccc31)C(=O)NCC2 | – | – | inactive | inactive
COC(=O)c1cc(OC)c(O[C@@H]2O[C@@H](C)[C@H](O)[C@@H](O)[C@H]2O)c(OC)c1 | – | – | inactive | inactive
CC[C@H](C)[C@H](NC(=O)[C@H]([C@@H](C)CC)N(C)C(C)=O)C(=O)N[C@H](C(=O)N[C@@H](CC(C)C)C(=O)[C@@]1(C)CO1)[C@@H](C)O | – | – | 5.8 nM (active) | 7.3 nM (active)
CC(C)C(=O)O[C@@H]1[C@@H](O)[C@@H](O[C@H]2O[C@H](CO)[C@@H](O)[C@H](O)[C@H]2O)O[C@H](CO)[C@H]1O | – | – | inactive | inactive
COC1CC(OC2CCC3(C)C(=CCC4C3C(OC(C)=O)C(OC(=O)/C=C/c3ccccc3)C3(C)C(C(C)O)CCC43O)C2)OC(C)C1OC1CC(OC)C(OC2OC(C)C(OC3OC(CO)C(O)C(O)C3O)C(OC)C2O)C(C)O1 (stereo unspecified) | 69.8% [at 9.25 µM] | 71.5% [at 9.25 µM] | – | –
COc1ccc(C(=O)CC(=O)O)c2c1C=CC(C)(C)O2 | – | – | inactive | inactive
Cc1c(C(=O)O)c(O)cc2c1C(=O)c1c(O)c([C@@H]3O[C@H](CO)[C@@H](O)[C@H](O)[C@H]3O)c(O)c(O)c1C2=O | – | – | inactive | inactive
C=C(C(=O)O)C1CCC2(C)CCC(O)C(C)(O)C2C1 (stereo unspecified) | – | – | inactive | inactive
O=C(Nc1ncc(SCCN2CCCC2)s1)C1(c2ccc(S(=O)(=O)C3CC3)cc2)CC1C1CCCCC1 (stereo unspecified) | – | – | 8200 nM (active) | 8200 nM (active)
CC(CCc1ccc(O)cc1)O[C@@H]1O[C@H](CO[C@@H]2OC(CO)[C@H](O)[C@H]2O)[C@@H](O)[C@H](O)[C@H]1O (stereo partly specified) | – | – | inactive | inactive
COC(=O)C1=C[C@@H](O)[C@@H](O)[C@H](O[C@@H]2O[C@H](COC(=O)/C=C/c3ccccc3)[C@@H](O)[C@H](O)[C@H]2O)C1 | – | – | inactive | inactive
CCCCOc1ccc(CC/C=C2\SC(=O)N(CCN)C2=O)cc1 | – | – | 5170 nM (active) | 2910 nM (active)
CCC/C=C1\OC(=O)C2=C1CCC(O)C2O (stereo unspecified) | – | – | inactive | inactive
Nc1ncnc2c1c(-c1ccc(Oc3ccccc3)cc1)cn2C1CCCC1 | – | – | 366 nM (active) | 1030 nM (active)
CC(=O)O[C@H]1CC(C)(C)CC2[C@@]13[C@H](O)C[C@]1(C)[C@@]2(CCC2[C@@]4(C)CC[C@H](O[C@@H]5OC[C@H](O[C@@H]6O[C@H](CO)[C@@H](O)[C@H](O)[C@H]6O[C@@H]6OC[C@@H](O)[C@H](O)[C@H]6O)[C@H](O)[C@H]5O[C@@H]5O[C@H](CO)[C@@H](O)[C@H](O)[C@H]5O)C(C)(C)C4CC[C@]21C)O[C@@H]3O (stereo partly specified) | – | – | 873 nM (active) | 778 nM (active)
O=C(C(c1ccccc1)c1ccccc1)N1CCN(CC(O)COc2cccc3ncccc23)CC1 (stereo unspecified) | – | – | 20900 nM (active) | 10.3 µM (active) and 11.8 µM (active)
CC1(C)C(O)CCC2(C)C1C(O)C=C1COC(=O)C12O (stereo unspecified) | – | – | inactive | inactive
C=CC(C)(C)c1[nH]c2ccccc2c1C[C@@H]1NC(=O)[C@H](C)NC1=O | – | – | inactive | inactive
